Experimental data published in PubChem BioAssay AID2685 (National Center for Advancing Translational Sciences (NCATS), 2010).
Screen size: about 320,000 compounds; about 2,100 (0.66%) were called active. Not shown: some 53% with an inconclusive outcome. The call rests on the fitted dose curve; in most records, active means well fitted inhibition curve with a large enough effect in the signal ratio, with a control signal flat (not every such curve was filed as active); inconclusive means small, poorly fitted or top-dose-only effect, or effect the other way, or a change in a side signal; inactive means flat fitted curve, though single readings scatter; the % refers to the signal ratio. The full list was thinned out, with actives kept by preference.

Assay: qHTS Assay for Lipid Storage Modulators in Drosophila S3 Cells;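 on cell number change: cells counted by Cell Tracker Red CMTPX staining in the red channel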; on lipid storage change, negative = inhibition: on the % scale 0 is the no-effect control and ±100 the full control effect
Details: BODIPY lipid droplet fluorescence, 18-24 h, cells fed with added oleic acid; cell number change: measured here: cell count max response; series mostly up to 46.1 µM; lipid storage change, negative = inhibition: at the top concentration
Summary of the method: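 Laser-scanning cytometry quantifies lipid droplet accumulation (500–530 nm total intensity; droplet/cell object ratio) in oleic acid-fed (400 uM added) Drosophila S3 cells treated with a concentration series. 20 uM Triacsin C defined 100% inhibition.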
Potency means the concentration at half of the fitted maximal effect.

Question: With `CC(CCc1ccccc1)NC(=O)C1CCN(S(=O)(=O)c2cnc[nH]2)CC1` (configuration not stated) as the molecule, how does the “lipid storage change, negative = inhibition” value read?
Answer: 16.3% (inactive)

Question: For `O=C(Cc1ccc(Cl)cc1)NNS(=O)(=O)c1ccc([N+](=O)[O-])cc1`, which “lipid storage change, negative = inhibition” value is on record?
Answer: -7.64% (inactive)

Question: What about the cell number change of the same molecule?
Answer: 7.62%

Question: Which “outcome” value does the source give for `CC12CN3CC(C)(CN(C1)C3c1ccccc1F)C2` (configuration not stated) here?
Answer: inactive

Question: With `CN1/C(=C/C=C(C#N)C#N)C(C)(C)c2ccccc21` as the molecule, how does the Potency read?
Answer: 7.31 µM (active)

Question: And the cell number change?
Answer: 7.31%

Question: Which “lipid storage change, negative = inhibition” value does the source give for `COc1ccc(C2CCCN2C(=O)Nc2ccc(Cl)cc2)cc1OC` (configuration not stated) here?
Answer: -5.01% (inactive)

Question: What about the cell number change of the same molecule?
Answer: -6.06%

Question: For `CCOc1ccc(C(=O)CCC(=O)N(CC)CC(=O)NCc2cccs2)cc1`, which “lipid storage change, negative = inhibition” value is on record?
Answer: 14.6% (inactive)

Question: What about the cell number change of the same molecule?
Answer: 12.9%

Question: With `Cc1[nH]c(C)c(S(=O)(=O)Nc2ccc(OC(F)(F)F)cc2)c1C(=O)N1CCCCC1` as the molecule, how does the Potency read?
Answer: 4.11 µM (active)

Question: What about the cell number change of the same molecule?
Answer: -12.7%

Question: Which “lipid storage change, negative = inhibition” value does the source give for `Fc1ccc(-c2csc(-c3cccnc3)n2)cc1F` here?
Answer: 14.8% (inactive)

Question: For `COc1ccc(NC(=O)C(CC(C)C)NC(=O)C2CCCCC2)c(OC)c1` (configuration not stated), which “outcome” value is on record?
Answer: inactive

Question: What about the cell number change of the same molecule?
Answer: -5.85%

Question: What does the source list for `Cc1cc[n+](CC(=O)N2CCCc3ccccc32)cc1`?
Answer: lipid storage change, negative = inhibition: -6.44% (inactive); cell number change: -2.96%

Question: Which results are given for `CCc1c(C)nc(N)n2c(SCC(=O)N3CCN(c4ccccc4F)CC3)nnc12`?
Answer: outcome: inactive; cell number change: -1.8%

Question: What does the source list for `O=C(Nc1cccc(C(F)(F)F)c1)c1cc(-c2ccco2)on1`?
Answer: lipid storage change, negative = inhibition: 26.8% (inactive); cell number change: 7.92%

Question: What does the source list for `COc1ccccc1-n1cnnc1SCC(=O)N1CCN(C(=O)c2ccco2)CC1`?
Answer: lipid storage change, negative = inhibition: 1.02% (inactive); cell number change: 21.6%

Question: What does the source list for `O=C(Cc1cccs1)N(Cc1ccco1)C1(C(=O)NC2CCCC2)CCCCC1`?
Answer: Potency: 3.66 µM (active); cell number change: -17%

Question: Which Potency does the source give for `Cc1c(C(=O)NCc2c(F)cc(F)cc2F)oc2ccc(S(=O)(=O)N3CCOCC3)cc12` here?
Answer: 2.91 µM (active)

Question: What about the cell number change of the same molecule?
Answer: -3.48%

Question: Which results are given for `Cc1cc(=O)n2nc(N3CCCC(C(=O)NCc4ccccc4)C3)sc2n1` (configuration not stated)?
Answer: lipid storage change, negative = inhibition: 14.6% (inactive); cell number change: -4.61%

Question: Which results are given for `Cc1ccc(-n2ncc(C(=O)N3CCN(C(=O)c4ccco4)CC3)c2-n2cccc2)cc1`?
Answer: outcome: inactive; cell number change: -13.4%

Question: For `O=C1c2cccc([N+](=O)[O-])c2C(=O)N1c1cccnc1`, which “lipid storage change, negative = inhibition” value is on record?
Answer: 0.573% (inactive)

Question: For `COC(=O)NC1CCC(NC(=O)OC)CC1` (configuration not stated), which “lipid storage change, negative = inhibition” value is on record?
Answer: 0.668% (inactive)

Question: And the cell number change?
Answer: -8.14%

Question: Which Potency does the source give for `COc1ccc(C2CC(c3ccc4ccccc4c3OC(C)=O)=NN2C(=O)/C=C/c2ccccc2)cc1` (configuration not stated) here?
Answer: 6.51 µM (active)

Question: What about the cell number change of the same molecule?
Answer: -4.95%

Question: Which results are given for `CC(C)(C)Nc1c(-c2ccc(O)cc2)nc2ccc(Cl)cn12`?
Answer: lipid storage change, negative = inhibition: -6.34% (inactive); cell number change: 20.8%

Question: For `COC(=O)c1ccc(NS(=O)(=O)c2ccc(OC)cc2)cc1`, which “outcome” value is on record?
Answer: inactive

Question: With `Cc1ccc(C(=O)Nc2ccc(N3CCN(C)CC3)cc2)cc1C` as the molecule, how does the “lipid storage change, negative = inhibition” value read?
Answer: -16.1% (inactive)

Question: What about the cell number change of the same molecule?
Answer: 4.5%

Question: With `CC12CN(C(=O)c3ccc(Cl)cc3)C3(C#N)CC1CCC23C` (configuration not stated) as the molecule, how does the “outcome” value read?
Answer: inactive

Question: Which “lipid storage change, negative = inhibition” value does the source give for `CC1CN(Cc2ccccc2)C(C)CC1O` (configuration not stated) here?
Answer: 4.32% (inactive)

Question: What about the cell number change of the same molecule?
Answer: 13.3%

Question: With `O=C(N/N=C/c1ccncc1)c1ccc2c(c1)OCO2` as the molecule, how does the “lipid storage change, negative = inhibition” value read?
Answer: 5.26% (inactive)

Question: And the cell number change?
Answer: -3.13%

Question: Which Potency does the source give for `COc1ccc(-c2cc(C(=O)N3CCN(c4ccccc4F)CC3)c3ccccc3n2)c(OC)c1` here?
Answer: 3.26 µM (active)

Question: And the cell number change?
Answer: -25.7%

Question: For `O=C(CS(=O)(=O)c1c[nH]c2ccccc12)Nc1ccc(F)cc1`, which “lipid storage change, negative = inhibition” value is on record?
Answer: -0.0934% (inactive)

Question: What about the cell number change of the same molecule?
Answer: 1.05%

Question: Which “outcome” value does the source give for `CN1CCN(C(=O)c2ccc(Oc3ccc([N+](=O)[O-])cc3)cc2)CC1` here?
Answer: inactive

Question: For `Cn1c(=O)c2c(nc(CN3CCN(C(=O)c4ccco4)CC3)n2Cc2ccccc2)n(C)c1=O`, which “outcome” value is on record?
Answer: inactive

Question: With `CCCNC(=O)c1ccccc1NC(=O)CN(c1ccccc1)S(=O)(=O)N(C)C` as the molecule, how does the “lipid storage change, negative = inhibition” value read?
Answer: -15.5% (inactive)

Question: What about the cell number change of the same molecule?
Answer: -16.1%

Question: Which “lipid storage change, negative = inhibition” value does the source give for `C#CCNC(=O)C1=C[C@@H](c2coc3ccccc3c2=O)C[C@@H](OCCCCO)O1` here?
Answer: -3.82% (inactive)

Question: And the cell number change?
Answer: 6.85%

Question: Which Potency does the source give for `O=C1NC(=S)S/C1=C\C=C\c1ccc([N+](=O)[O-])o1` here?
Answer: 6.51 µM (active)

Question: What about the cell number change of the same molecule?
Answer: -18.3%

Question: With `CCCc1c(O)c2ccccc2[nH]c1=O` as the molecule, how does the “lipid storage change, negative = inhibition” value read?
Answer: 17.1% (inactive)

Question: What about the cell number change of the same molecule?
Answer: 3.83%

Question: What does the source list for `CCOC(=O)CNC(=O)CSc1nc(Cc2ccccc2)nc2ccccc12`?
Answer: Potency: 7.31 µM (active); cell number change: -15.2%

Question: Which “outcome” value does the source give for `COc1cccc(NC(=O)CCNS(=O)(=O)c2ccc3c(c2)CC(C)N3C(=O)C2CC2)c1` (configuration not stated) here?
Answer: inactive

Question: What about the cell number change of the same molecule?
Answer: 4.78%

Question: Which results are given for `O=C(CN1CCN(c2ccc(O)cc2)CC1)Nc1cc(S(=O)(=O)N2CCCC2)ccc1Cl`?
Answer: lipid storage change, negative = inhibition: 4.5% (inactive); cell number change: -1.92%

Question: With `CCCNC(=O)COC(=O)c1ccc(N2CCCC2)c([N+](=O)[O-])c1` as the molecule, how does the “outcome” value read?
Answer: inactive

Question: And the cell number change?
Answer: 10%

Question: Which results are given for `O=C(Cc1ccccc1)N/N=C/c1ccc[nH]1`?
Answer: lipid storage change, negative = inhibition: 1.93% (inactive); cell number change: 7.79%

Question: Which “lipid storage change, negative = inhibition” value does the source give for `Cc1cccc(COc2ccc(/C=N/NC(=O)c3nnn(-c4nonc4N)c3C)cc2)c1` here?
Answer: -3.17% (inactive)

Question: And the cell number change?
Answer: 11.5%

Question: With `C=CCn1c(SCc2ccc(C(=O)NCCO)cc2)nc2sc(C)c(C)c2c1=O` as the molecule, how does the “lipid storage change, negative = inhibition” value read?
Answer: 3.04% (inactive)

Question: And the cell number change?
Answer: 22.5%

Question: What does the source list for `Cc1csc(NC(=O)c2ccc3ccccc3n2)n1`?
Answer: lipid storage change, negative = inhibition: 5.76% (inactive); cell number change: 7.3%

Question: Which “lipid storage change, negative = inhibition” value does the source give for `N#C/C(=C\c1cccs1)C(=O)Nc1ccccn1` here?
Answer: -4.46% (inactive)

Question: And the cell number change?
Answer: 9.59%

Question: What does the source list for `CCn1cc([N+](=O)[O-])c(C(=O)Nc2nc(-c3ccc(C)c(C)c3)c(C)s2)n1`?
Answer: outcome: inactive; cell number change: -14.3%

Question: With `Cc1coc(=N)n1CC(=O)c1ccc(Cl)cc1` as the molecule, how does the “lipid storage change, negative = inhibition” value read?
Answer: 12.1% (inactive)

Question: What about the cell number change of the same molecule?
Answer: 10.4%

Question: With `O=C(O)CCCCCN1C(=O)/C(=C/c2ccncc2)SC1=S` as the molecule, how does the “lipid storage change, negative = inhibition” value read?
Answer: -21.5% (inactive)

Question: And the cell number change?
Answer: 8.67%

Question: With `CNc1oc(C)nc1S(=O)(=O)c1ccccc1` as the molecule, how does the Potency read?
Answer: 32.6 µM (active)

Question: And the cell number change?
Answer: 3.59%

Question: Which “outcome” value does the source give for `Cc1cc(C(=O)CSc2nn3c(=O)c(C(C)(C)C)nnc3s2)c(C)n1C1CC1` here?
Answer: inactive
